Sensor-assay potency score (higher = more potent) data for 39 sequences are collected here from the OligoGym collection.
Note: reference of the scale not given here.

The first test deals with FH. The test is described as follows: pooled miR-30 sensor sort-seq; sequence = guide strand. The settings on record: shRNA.
On to AACATAACCACTAAATTCCTGC, for which the sensor-assay potency score (higher = more potent) was -0.241.

The sequence TTGTCTGAGTTCCTGATCCAGT returned a sensor-assay potency score (higher = more potent) of -0.75.

Regarding TTTCCTTTCAAACTTATCCGTT, the sensor-assay potency score (higher = more potent) is -0.472.

For another test, the target named is FIGF. Described as above. The settings on record: shRNA.
As for TTGGTCTGGATTCACTGTGGTG, the sensor-assay potency score (higher = more potent) was -0.724.

On to TGTTTTACAGACACACTCGCAA, for which the sensor-assay potency score (higher = more potent) was 0.505.

With TTCTGCATAAAAAAGAATCAGA, the sensor-assay potency score (higher = more potent) is -0.887.

The sequence TAGAAGACATCCATCAATGAAC came in with a sensor-assay potency score (higher = more potent) of -1.15.

TTGCACTCAAAGCAACTGCAGT had a sensor-assay potency score (higher = more potent) of -1.07.

For TAGAAAGTTGCCGCAAACCTAG, the sensor-assay potency score (higher = more potent) was -0.566.

On to TTGGCAAGCACTTACAACCTGT, for which the sensor-assay potency score (higher = more potent) was -0.889.

The sequence TTTGTTGCTATCCCATAGCATG registered a sensor-assay potency score (higher = more potent) of -1.38.

ATCTTCGTCAAACATCATGTGT: the sensor-assay potency score (higher = more potent) is -0.944.

The sequence TAATCAGTCATATGACACCTGC displayed a sensor-assay potency score (higher = more potent) of -0.697.

TAGCATGTCAATAGGACAGAGT: the sensor-assay potency score (higher = more potent) is -0.483.

AAACTTTTGAGCCTCAGCCTGC: the sensor-assay potency score (higher = more potent) was -0.913.

On to TTACAGACACACTCGCAACGAT, for which the sensor-assay potency score (higher = more potent) was -0.443.

Take TAATTGAGTATGGATGGCGGGG: the sensor-assay potency score (higher = more potent) is -0.582.

The sequence TACAGACACACTCGCAACGATC had a sensor-assay potency score (higher = more potent) of -1.17.

Take TGATCTGCTGTTCAGATCGTTC: the sensor-assay potency score (higher = more potent) was -1.69.

TTACATTTGTTGCTATCCCATA came in with a sensor-assay potency score (higher = more potent) of -0.837.

For the sequence TGCAACAGCCACCACATCGGAA, the sensor-assay potency score (higher = more potent) is -0.975.

For the sequence TTCATCTATAACTTTTAGTGTT, the sensor-assay potency score (higher = more potent) was -0.356.

Sequence TTCTTCATCTATAACTTTTAGT gave a sensor-assay potency score (higher = more potent) of -0.323.

The sequence TTTTTTTTTAACACCTGGGAAA came in with a sensor-assay potency score (higher = more potent) of -1.2.

Sequence TTCTTTGCCATTCTTCATCTAT gave a sensor-assay potency score (higher = more potent) of -0.386.

Regarding TAGTGTTTCAATGTCATAGAAA, the sensor-assay potency score (higher = more potent) is -1.28.

As for TCATCTATAACTTTTAGTGTTT, the sensor-assay potency score (higher = more potent) was -1.04.

A further test deals with FILIP1L. The test is described as above. Conditions: shRNA.
TTAGAGAACCACAAGACTCTGG yielded a sensor-assay potency score (higher = more potent) of 0.224.

Regarding TTTTTCAACATATTAACTCTTG, the sensor-assay potency score (higher = more potent) was -0.558.

In the case of TTCTTGATCAATTAGCTTCTTT, the sensor-assay potency score (higher = more potent) came to 0.000192.

TTACTCTGTAACGTCTCCCTTT gave a sensor-assay potency score (higher = more potent) of -0.579.

On to TTTTCTGCTAACTTGTACTTAG, for which the sensor-assay potency score (higher = more potent) was -0.314.

In the case of TAATTTGTGATTGTCGAGGAAG, the sensor-assay potency score (higher = more potent) is -0.722.

As for TTGTCTACTGCTTCTGTCTGAA, the sensor-assay potency score (higher = more potent) amounted to 0.143.

Regarding TTTTTCCACAACTTTGTCCAAC, the sensor-assay potency score (higher = more potent) is -1.3.

In turn, TATAGTTCATGCACAAACCTTC registered a sensor-assay potency score (higher = more potent) of -0.0966.

Sequence TTGCTGTTCATCCACCACCATC gave a sensor-assay potency score (higher = more potent) of -1.76.

TTTTTCTTTTATATCTTGCAGC had a sensor-assay potency score (higher = more potent) of -0.415.

With TTGAGTTCGGTTATCCTGCAGT, the sensor-assay potency score (higher = more potent) is -0.337.
